Pf apPOL block = Pf-apPOL DNA polymerase inhibition; inhibition, % at 10 µM; 210,000 tested, 0.25% active; Recombinant Pf-apPOL, molecular beacon fluorescence, 1.5 h
mHTT CaM bind = mHTT-calmodulin interaction abrogation | 190,000 tested, 3.6% active | AlphaScreen His-mHTT/GST-CaM binding, luminescence | inhibition, % at 15 µM;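 note: 0% = both proteins with DMSO and 100% = one protein alone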
The depositor's hits bear a star; . = not tested or not shown; + = active, no number. Hits are enriched below; roughly 3.6% of the tested compounds scored in any of these assays. Cut-off read from the data, not from the text of the source: active = inhibition above about 50%; inactive = the rest.

SMILES	Pf apPOL block	mHTT CaM bind
O=C(Cc1ccc(F)cc1)Nc1ccc2c(c1)OC1(CCCCC1)O2	-8.4	8.0
COc1cc(/C=C(\C#N)c2nc(-c3ccc(Br)cc3)cs2)ccc1O	-2.1	2.9
CCC1CCCCN1S(=O)(=O)c1ccc(NC(=O)/C=C/c2ccccc2Cl)cc1 (stereo not drawn)	7.9	-15.0
CC(=O)Nc1ccc(-c2noc(C3CCCN(C(=O)c4cc5ccccc5[nH]4)C3)n2)cc1 (stereo not drawn)	-1.8	-4.2
CCOc1c(I)cc(/C=c2\sc3nc4ccccc4n3c2=O)cc1OC	4.9	0.0
CCCN1C(=O)C2CCC(=O)N2c2ccc(C(=O)NCc3ccccc3OC)cc21 (stereo not drawn)	-9.0	11.2
COc1ccc(C(=O)N2CC(=O)Nc3ccc(Cl)cc3C2c2ccc(F)cc2)c(OC)c1 (stereo not drawn)	-3.0	43.0
Fc1cc(F)c(C2SCCN2C(=S)NCCc2ccccc2)c(F)c1 (stereo not drawn)	.	59.0*
CCc1ccc(CN2CCc3nc(N4CCN(CC)CC4)ncc3C2)cc1	-0.2	33.7
CCCc1ccc(OCC(=O)Nc2ccc(C)c([N+](=O)[O-])c2)cc1	-9.6	8.3
CCOC(=O)CNC(=O)C1CCCc2c1[nH]c1ccc(Cl)cc21 (stereo not drawn)	0.8	100.0*
CCN1c2cc(C)ccc2-n2cccc2C12CCN(C(=O)Nc1ccccc1OC)CC2	-1.1	65.5*
CCN(CC)S(=O)(=O)N1CCCC(C(=O)NC2CCC(C)CC2)C1 (stereo not drawn)	-10.1	-8.0
CN(CC(=O)N1CCCCCC1)S(=O)(=O)c1ccc2[nH]c3c(c2c1)CCCC3	-6.6	14.4
Brc1ccc(-c2ccc(CNCc3ccco3)o2)cc1	-8.6	91.8*
COc1ccc(Cl)cc1C(=O)O/N=C1\C=C(C(C)C)C(=O)C=C1C	8.0	+
O=CNC1CCCc2c1[nH]c1ccc(Br)cc21 (stereo not drawn)	-4.2	30.0
CC(=O)c1ccc2c(c1)C1C=CCC1C(c1ccccc1Cl)N2 (stereo not drawn)	2.7	40.0
O=C(Nc1ccccc1C(=O)O)c1ccccc1	-120.1	-3.3
CC(C)Oc1cccc(C(=O)N2CCCC2)c1	-3.5	-2.3
CC(C)Cn1c(-c2cccc(C(=O)N3CCCCC3)c2)nc2cccnc21	-8.0	8.1
COc1ccc(CSc2ccc(S(=O)(=O)N3CCc4ccccc43)cc2C(=O)O)cc1	0.2	-15.0
COc1cccc(NC2=C(N3CCCC3)C(=O)c3ccccc3C2=O)c1	0.1	100.2*
COc1ccccc1NCC(O)Cn1c(C)c(C)c2ccccc21 (stereo not drawn)	-2.4	59.0*
O=C1CC(c2ccccc2)CC2=C1C(c1cccc(C(F)(F)F)c1)Nc1ccccc1N2 (stereo not drawn)	-15.8	61.0*
SMILES	Pf apPOL block	mHTT CaM bind
N#Cc1c(-c2ccco2)cc(-c2ccco2)[nH]c1=O	92.7*	.
Cc1[nH]c2ccccc2c1SCCNC(=O)c1cccc(Br)c1	-7.9	25.0
O=S(=O)(c1ccc2nc(-c3ccccc3)[nH]c2c1)N1CCN(C2CCCCC2)CC1	6.7	19.0
CC1CCCC(NC(=O)C2(C)CCC(=O)N2C(C)c2ccccc2)C1C (stereo not drawn)	-5.6	5.0
Cc1ccc(CSc2nc3[nH]ncc3c(=O)n2-c2cccc(Cl)c2)cc1	-11.6	38.0
Cc1cccc(CS(=O)(=O)N2CC(c3nc(Cc4ccccc4)no3)C2)c1	-8.3	-12.9
Cc1onc(-c2ccccc2)c1C(=O)Nc1ccc(F)c(Cl)c1	-7.1	-5.2
CCc1ccc(N2CCN(C(=O)c3ccc(OC)cc3)C(C)C2=O)cc1 (stereo not drawn)	-6.6	-1.6
Cc1ccccc1NC(=O)c1ccc(C)c(S(=O)(=O)Nc2cccc(C(=O)O)c2)c1	-4.2	-3.2
Cc1ccc(Cl)cc1N1CCN(CCNC(=O)C2(n3cccc3)CCCCC2)CC1	-15.3	56.2*
CNC(=O)c1c(NC(C)=O)sc2c1CCCCC2	-39.6	-2.5
N#CC1=C(S)NC(O)(c2ccccc2)C([n+]2ccc3ccccc3c2)C1c1ccc(F)cc1 (stereo not drawn)	-2.2	75.0*
Cc1ccc(-n2cc(C(=O)N3CCN(c4ccccc4)CC3)c3ccccc3c2=O)cc1C	-0.8	74.0*
CC1=NN(c2ccccc2)C(=O)/C1=C/c1cccc(Oc2ccccc2)c1	3.3	52.0*
O=[N+]([O-])c1cccc2c1NC(c1ccc(F)cc1)C1CC=CC21 (stereo not drawn)	0.1	83.0*
CCCC(C)C(=O)Nc1ccc(OCC)cc1 (stereo not drawn)	4.3	100.0*
CC1=NN(c2nc(-c3ccc(C)cc3)cs2)C(=O)/C1=C/c1ccc(N(C)C)cc1	-9.0	56.0*
CCCn1c2ccccc2c2nnc(SCC(=O)Nc3ccc([N+](=O)[O-])cc3)nc21	0.3	4.0
CCC[C@H]1[C@@H](OC(=O)N2CCOCC2)CC[C@@]23CCCN2C(=O)CCC[C@@H]13	-4.1	-12.0
COc1ccc(C2=NN3C(C2)c2cccc(OC)c2OC32CCCCC2)cc1OC (stereo not drawn)	-10.5	52.0*
CC(C)(C)NC(=O)Cn1c(=O)n(-c2ccc(F)cc2)c2ncccc21	0.9	-0.2
Cc1ccc2c(c1)c1c(n2CC(O)Cn2nc(C)cc2C)CCCC1 (stereo not drawn)	2.7	45.6
Cc1ccc(NC(=O)CN(C)S(=O)(=O)c2ccc3[nH]c4c(c3c2)CCCC4)cc1	0.0	47.8
COc1cccc(N(C(C)=O)C2=C(N3CCCC3)C(=O)c3ccccc3C2=O)c1	-12.4	98.6*
Cc1nnsc1C(=O)NCCn1nc(-c2cccs2)ccc1=O	-2.8	-8.0
SMILES	Pf apPOL block	mHTT CaM bind
Cc1ccc(Nc2ccc(NC(=O)c3snnc3C)cc2)nn1	-4.1	100.1*
O=C1C(=Cc2cc(Br)cc3c2OCOC3)Oc2cc(O)ccc21	-6.9	7.4
Cc1cccc(C(=O)N2N=C(c3cccc(Br)c3)CC2(O)C(F)(F)F)c1 (stereo not drawn)	0.5	19.0
CC1(C)CC(=O)C2=C(C1)Nc1nc(-c3ccccc3)nn1C2c1ccc(F)cc1 (stereo not drawn)	-1.0	78.0*
O=C1N(Cc2ccccc2)c2ccccc2C12Oc1ccccc1C1CC(c3ccco3)=NN12 (stereo not drawn)	4.1	32.0
COc1ccc(C(=O)Nc2ccc(N3CCCC3)cc2)cc1	1.0	99.0*
COc1ccc(NC(=O)CN2C(=O)C(c3ccc(C)cc3)=NC23CCCCC3)cc1	-8.6	-0.6
COc1ccc(-c2nc3ccc(C)cn3c2NC(=O)C2CCCC2)cc1	-2.6	50.9*
O=C(CCSc1ccccc1)NCC1CCN(C(=O)COc2ccccc2)CC1	4.5	4.7
O=C(O)CCCC(=O)N1N=C(c2ccc(Br)cc2)CC1c1ccco1 (stereo not drawn)	-2.5	22.0
Cc1ccc(Oc2ccc(N(C)C(=O)Nc3ccc4c(c3)OCO4)cc2)nn1	-9.0	-8.1
O=[N+]([O-])c1ccc2[nH]c3c(c2c1)CCCC3NC1CCN(CCc2ccccc2)CC1 (stereo not drawn)	-1.4	100.3*
Cc1ccsc1C1C(C#N)=C(N)SC(N)=C1C#N	7.0	17.5
O=C(Nc1ccccc1)C1CCN(c2ccc3ccccc3c2)C1=O (stereo not drawn)	-2.8	2.8
COc1ccccc1CNC(=O)c1cnn2c(C)c(Cc3ccccc3)c(C)nc12	-12.2	3.0
COc1cccc(CCC(=O)N2CCC(c3nc4ccncc4n3CC(C)C)C2)c1 (stereo not drawn)	-6.3	2.8
Cc1ccc(NC(=O)C2CCCN2C(=O)OC(C)(C)C)c(C)c1 (stereo not drawn)	2.5	2.2
O=C(Nc1cccc(C(F)(F)F)c1)N1CCc2nc[nH]c2C1	-2.1	-0.7
Cc1ccc(-n2cc3c(c2-c2ccccc2)c(=O)n(C)c(=O)n3C)cc1	5.3	22.0
Brc1cccc(C2C=C(c3cccs3)Nc3ncnn32)c1 (stereo not drawn)	65.4*	13.0
COCCNC(=O)C1CCN(Cc2cc(OC)c(OC)c(OC)c2)CC1	-5.8	-4.1

High-throughput results from PubChem BioAssay.
